Results taken from PubChem BioAssay AID651599 (National Center for Advancing Translational Sciences (NCATS), 2012).
Results filed as inconclusive are left out. Values without a mark were called inactive. The source made the active and inactive calls. Calls come from the whole dose curve; as a rule, active = well fitted inhibition curve with a large enough effect; inconclusive = small, poorly fitted or top-dose-only effect; inactive = no such curve, though single readings can be large or run the other way.

target: Tumor susceptibility gene 101 protein (Homo sapiens) (UniProt Q99816); test: qHTS Assay for Iinhibitors of HIV-1 Budding by Blocking the Interaction of PTAP/TSG101: Hit Validation in TR assay; settings: Tsg101 binding domain + Texas Red-labeled PTAP peptide, fluorescence polarization, 20 min; series mostly up to 57.5 µM; activity change, negative = inhibition: at the top concentration
Text: Stages of the HIV-1 replication cycle, specifically virus assembly and release, provide underexploited targets for the development of novel antiviral inhibitors. The late stages of HIV-1 replication are mediated by the Gag precursor protein, Pr55Gag. Expression of Pr55Gag is both necessary and sufficient for the production of virus-like particles from Gag-expressing cells. The Gag protein hijacks key host proteins involved in endocytic machinery of the host cell to promote endosomal processing and viral budding. The budding process requires a direct interaction between a […] (PTAP) motif in the p6 domain of Gag and the cellular endosomal sorting protein known as Tsg101. In this way, the Gag PTAP motif promotes the host cells to recruit viral particles to the plasma membrane where the new viral particles are released, effectively turning the host cells into viral factories. A fluorescence anisotropy assay has been developed to quantitatively measure the PTAP-Tsg101 interaction which can be used to screen for inhibitors of this interaction.
This hit validation assay is similar to the primary assay but uses the Texas Red label instead of FITC.
NIH Molecular Libraries Probe Production Network [MLPCN]
NIH Chemical Genomics Center [NCGC]
PI Name: Dr. Eric Freed, NCI
Two uL of the Tsg101 binding domain in buffer (10 mM HEPES pH 7.5; 0.15 M NaCl, 0.01% Tween 20; 3 mM EDTA;0.1 mM TCEP) was dispensed into Greiner black MB 1536-well plates (final concentration 10 uM). Then, 23 nL of compounds or DMSO were delivered to each well using a pin tool. Finally, 2 uL of a TR-labeled peptide containing the PTAP motif (1) in the same buffer was dispensed (50 nM final concentration) and the binding was allowed to proceed for 20 min. at r.t. Fluorescent polarization was determined using TR excitation and polarized emission filters on a Perkin Elmer Viewlux.
Keywords: Tsg101, PTAP, Gag, HIV, fluorescent polarization, MLSMR, MLPCN, NIH Roadmap, qHTS, NCGC
% is set by controls: 0 for no effect and ±100 for the full control effect; potency is the fitted concentration of half-maximal effect.

Tumor susceptibility gene 101 protein (Homo sapiens), sequence (Q99816 whole entry, looked up, the tested form may be a part): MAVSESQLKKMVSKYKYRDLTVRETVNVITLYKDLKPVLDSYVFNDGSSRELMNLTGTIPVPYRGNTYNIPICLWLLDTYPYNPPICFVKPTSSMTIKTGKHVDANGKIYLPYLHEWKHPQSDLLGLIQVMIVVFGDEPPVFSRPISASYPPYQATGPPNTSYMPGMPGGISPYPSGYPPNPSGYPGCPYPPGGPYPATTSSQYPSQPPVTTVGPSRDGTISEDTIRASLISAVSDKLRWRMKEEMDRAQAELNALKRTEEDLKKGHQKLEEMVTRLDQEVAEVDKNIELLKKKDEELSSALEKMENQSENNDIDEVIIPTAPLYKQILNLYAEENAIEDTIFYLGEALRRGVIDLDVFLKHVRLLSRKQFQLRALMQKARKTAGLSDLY

SMILES	activity change, negative = inhibition	Potency
COc1ccc(N2C(=O)NC(=O)/C(=C\c3cn(C)c4ccccc34)C2=O)cc1	-82.3%	–
COc1cccc2c1C(=O)c1c(O)c3c(c(O)c1C2=O)CC(O)(C(C)=NO)CC3OC1CC(N)C(O)C(C)O1 (stereo unspecified)	-4.88%	–
N#CC(C#N)=Cc1ccc(-c2ccccc2F)o1	-14.9%	–
CCOC(=O)c1c(/N=C/c2c(O)n(-c3ccccc3F)c(=S)[nH]c2=O)sc2c1CCCC2	-9.37%	–
CCN(CC)c1ccc(N=Cc2c(O)n(-c3ccc(OC)cc3)c(=O)[nH]c2=O)cc1	2.78%	–
Nc1cc2nc3ccccc3nc2cc1N	-20.2%	–
CC1=NCCc2c1[nH]c1cc(O)ccc21	14.7%	–
CCOC(=O)C1CCCN(c2ccc([N+](=O)[O-])c3nonc23)C1 (stereo unspecified)	-2.58%	–
Cc1cc(N2CCCC2)ccc1C=C(C#N)C#N	61.5%	–
C=CCN1CCC2(C)c3cc(O)ccc3CC1C2C (stereo unspecified)	-6.86%	–
Nc1ccc2nonc2c1[N+](=O)[O-]	-5.71%	–
CC(C)C[C@H]1C(=O)N2CCCC2[C@]2(O)O[C@](NC(=O)[C@@H]3C=C4c5cccc6[nH]cc(c56)CC4N(C)C3)(C(C)C)C(=O)N12 (stereo partly specified)	11.2%	–
CCN(CC)C(=O)Cn1cc(C=C2C(=O)N(C)C(=O)N(C)C2=O)c2ccccc21	-8.32%	–
CC1=C[C@@H]2c3cccc4[nH]cc(c34)C[C@H]2N(C)C1	-10.5%	–
O=C1NC(=O)N(c2ccc(F)cc2)C(=O)/C1=C/c1ccc2c(c1)CCCN2Cc1ccccc1	2.12%	–
C#CCN1C(=O)S/C(=C\c2ccc(N3CCOCC3)cc2C)C1=O	-9.29%	–
N#CCN1CCN(c2ccc(C(F)(F)F)cc2)CC1	-12.3%	–
O=c1cc(C(F)(F)F)c2cc3c4c(c2o1)CCCN4CCC3	12.3%	–
CCOC(=O)[C@]1(C#N)[C@@H]2C=CC(C(C)=O)=CN2[C@@H](C(N)=O)[C@@H]1c1ccsc1	54.4%	–
CN1/C(=C\C=C2C(=O)NC(=S)NC2=O)C(C)(C)c2ccccc21	17%	–
CN1Cc2c(c(C#N)c(N)n(C)c2=S)CC1(C)C	24.8%	–
O=[N+]([O-])c1ccc(NCc2ccccc2)c2nonc12	-2.23%	–
CC(C)C[C@H]1C(=O)N2CCC[C@H]2[C@]2(O)O[C@](NC(=O)[C@@H]3C=C4c5cccc6[nH]cc(c56)C[C@H]4N(C)C3)(C(C)C)C(=O)N12	23.6%	–
CN1CCN(c2ccc([N+](=O)[O-])c3no[n+]([O-])c23)CC1	-24.5%	–
CN1CC=C2C(C#N)=C(N)C(C#N)(C#N)C(c3ccncc3)C2C1 (stereo unspecified)	-13.5%	–
Nc1ccc2ccc3cccc[n+]3c2c1	–	16.3 µM (active)
